DT40 TDP1 CPT = growth inhibition of DT40 Tdp1-/-;hTDP1 cells with camptothecin (screen for TDP1 inhibitors); chicken DT40 Tdp1-/-;hTDP1 cells + 20 nM CPT, ATP luminescence, 48 h; Potency, µM (top dose mostly 46.2 µM), usual class: inhibitors; 420,000 tested, 12% active; also: nearly all actives have a fitted effect of over 55% in size
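Chicken DT40 Tdp1-/- cells complemented with human TDP1, 400 cells/well, exposed to compounds plus 20 nM camptothecin for at least 48 h at 37 C; viability read as ATP content by CellTiter-Glo luminescence.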
ELG1 repair inh = inhibitors of ELG1-dependent DNA repair in HEK293T cells; 330,000 tested, 2.3% active; AID 504467; Potency, µM (series often up to 46.1 µM), actives largely listed as inhibitors; HEK293T ELG1-luciferase reporter, luminescence, 16 h; DNA damage induced by 5-fluorouridine; also: nearly all actives have a fitted effect of over 55% in size
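Step one: seed 2,000 cells per well. Step two: pin-transfer compound or DMSO alongside 5-fluorouridine. Step three: incubate 16 hr, 37 °C, 5% CO2. Step four: add ONE-Glo, wait 30 min, read luminescence.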
IL1B secr inh = inhibitors of inflammasome signaling (IL-1 beta secretion); THP-1 LPS/ATP IL-1B secretion, AlphaLISA, 16 h; active compounds read low; activity change, % at 57.5 µM; 360,000 tested, 4.7% active; in the data active = activity change below about -50%; inconclusive = mostly about -30% to -49%
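THP-1 cells pretreated 1 hr with compounds (up to 57.5 uM final), then stimulated with LPS (250 ng/mL final) plus ATP (1.25 mM final); secreted IL-1B measured by AlphaLISA after 16 hr, decreased signal indicating inhibition.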
HT1080 IDH1KD tx = HT-1080 IDH1 knockdown cell toxicity (counter line); HT-1080 IDH1 knockdown viability, ATP luminescence, 48 h; Potency, µM (top dose mostly 46.1 µM), most hits filed as cytotoxic; 360,000 tested, 2% active
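CellTiter-Glo luminescence after 48 h compound exposure at 37 degrees C of IDH1-knockdown HT-1080 cells in 5% FBS RPMI. %Activity scaled between DMSO wells and cell-free media wells, with curves fitted and assigned curve classes.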
HT1080-NT tox = kills 2HG-producing HT-1080-NT fibrosarcoma cells; Potency, µM (highest dose often 46.1 µM), actives largely listed as cytotoxic; HT-1080-NT fibrosarcoma viability, CellTiter-Glo ATP luminescence, 48 h; 360,000 tested, 1.6% active;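 also: NT is the 2HG producing partner of a matched IDH1 knockdown line; nearly all actives have a fitted effect of over 55% in size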
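Luminescent CellTiter-Glo readout after 48 hours of compound exposure at 37 degrees C defined viability of HT-1080-NT cells. Activity was normalized to DMSO wells and cell-free media wells; concentration-response curves were fitted and assigned curve classes.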
TDP1 cell noCPT = qHTS for Inhibitors of human tyrosyl-DNA phosphodiesterase 1 (TDP1): qHTS in cells in absence of CPT | AID 686978, 2013 | Potency, µM (series often up to 46.2 µM), most hits filed as inhibitors | DT40 Tdp1-/- hTDP1 cells, no CPT, ATP luminescence, 48 h | 420,000 tested, 15% active; also: nearly all actives have a fitted effect of over 55% in size
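Compound effects on proliferation are scored in DT40 Tdp1-/-;hTDP1 cells in the absence of CPT. ATP levels (CellTiter-Glo luminescence) are recorded after a ≥48 hr, 37 °C incubation.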
Hits are given with their value; i = inactive; ? = inconclusive; nt = no result shown; [ ] = dose if it differs, or a comment. Sampled rows, rich in hits. Any-hit rate of the full collection: about 19%. Unless noted, calls follow the shape of the dose curve; as a rule, active = well fitted curve in the direction sought with a large enough effect; inconclusive = small, poorly fitted or top-dose-only effect, or another doubt; inactive = no such curve, though single readings can be large; an effect the other way counts as inactive or inconclusive.

SMILES	DT40 TDP1 CPT	ELG1 repair inh	IL1B secr inh	HT1080 IDH1KD tx	HT1080-NT tox	TDP1 cell noCPT
O=C(COc1ccc(Br)cc1)NCC1COc2ccccc2O1 (stereo not given)	i	?	i	i	i	?
Cn1ncc2c(N3CCC(Cc4ccccc4)CC3)ncnc21	?	?	i	?	i	16µM
CCOc1ccc(CN(C)CC(=O)NCc2ccc(F)cc2)cc1	?	i	i	i	i	20.6µM
O=C(N/N=C/c1ccccc1OCc1ccccc1)c1cccs1	?	i	i	i	i	14.6µM
O=C(N/N=C/c1cccc([N+](=O)[O-])c1O)c1cccs1	0.731µM	i	i	?	?	1.03µM
CC1=CC(C)(C)Nc2ccc(OC(=O)CCN3C(=O)c4ccccc4C3=O)cc21	3.26µM	i	-98.9	?	?	3.66µM
Cc1ccc(S(=O)(=O)N2C[C@]3(O)C[C@@H]4C(=O)N(c5ccccc5)C(=O)[C@@H]4C[C@]3(OC(=O)NCc3ccco3)C2)cc1	i	nt	i	i	i	i
Cc1ccc(S(=O)(=O)NCCc2csc(-c3ccc(Cl)cc3)n2)cc1	12µM	nt	nt	nt	nt	12µM
CC1(C(=O)NS(=O)(=O)c2ccc(C#N)cc2)CCN1C(=O)Cc1ccc(Cl)cc1Cl (stereo not given)	i	nt	i	i	i	i
S=C(Nc1ccccc1)Nc1nccs1	5.2µM	?	i	i	i	3.7µM
CCN1C(=O)C(Cc2nc3ccccc3c(=O)n2C)c2ccccc21 (stereo not given)	?	i	i	i	i	14.6µM
O=C(Nc1ccccc1)c1cc(C2CCCN(C(=O)c3cccs3)C2)on1 (stereo not given)	i	nt	i	i	i	i
CNS(=O)(=O)c1ccc2ccccc2c1	i	?	i	i	i	i
Cc1ccccc1S(=O)(=O)NC(=O)C1(C)CCN1C(=O)CC(c1ccccc1)c1ccccc1 (stereo not given)	5.8µM	nt	i	i	i	5.8µM
Cc1ccc(Cn2cc(CN3CC(N4CCN(C5CCN(C)CC5)CC4)CS3(=O)=O)nn2)cc1 (stereo not given)	i	nt	i	i	i	i
O=C(c1cnc(Cl)c(Cl)c1)N1CCC(Cc2ccccc2)CC1	i	i	i	i	i	?
O=C(Cn1c(SCc2ccccc2F)nc2ccncc21)Nc1ccccc1C(F)(F)F	?	nt	nt	nt	nt	i
CCOc1ccccc1NC(=O)Cn1[nH]c(=O)c2ccccc2c1=O	nt	i	nt	nt	nt	nt
COc1cccc(CC(NC(C)=O)C(=O)NC2CCN(C(=O)Nc3ccc(C)cc3)CC2)c1 (stereo not given)	i	i	i	i	i	i
Cc1ccc(N2C(=O)CC(C)CC2=O)cc1	i	i	i	i	i	i
Cc1cc(Cl)ccc1OC(C)C(=O)Nc1ccc([N+](=O)[O-])cn1 (stereo not given)	?	i	-69.0	i	i	?

Screens from PubChem.
